Assay outcomes as filed in PubChem.
PAFAH2 inh: inhibitors of human PAFAH2 | Q99487 | recombinant PAFAH2, FP-rhodamine activity probe, fluorescence polarization | inhibition, % at 3.39 µM | hit rate 0.99% among 340,000;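 active means inhibition above the mean over all tested compounds plus 3 SD, cut at about 30% in these data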;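 further: inhibitors block probe labeling of enzyme so polarization drops; 0% = enzyme with DMSO and 100% = wells lacking PAFAH2 protein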
rCAG binder: r(CAG) repeat RNA binding | TO-PRO-1 dye displacement fluorescence | inhibition, % at 3 µM | hit rate 1.3% among 370,000;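 active means inhibition above the plate cutoff, the mean of all test compounds on that plate plus 3 SD, cut at about 35% in these data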;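 further: 0% = DMSO alone and 100% = 100 µM mitoxantrone as full dye displacement; higher means more dye released from RNA so lower well fluorescence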
PAFAH1B2 inh: inhibitors of human PAFAH1B2. recombinant PAFAH1B2, FP-rhodamine activity probe, fluorescence polarization. inhibition, % at 3.39 µM. hit rate 1.2% among 340,000. AID 492953;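 active means inhibition above the mean of all tested compounds plus 3 SD, cut at about 24% in these data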;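 further: 0% = enzyme with DMSO and 100% = wells lacking PAFAH1B2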
PAFAH1B3 FP inh: inhibitors of human PAFAH1B3 | recombinant PAFAH1B3, FP-rhodamine probe, fluorescence polarization | inhibition, % at 3.39 µM | hit rate 0.28% among 340,000;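 active means inhibition above the screen-wide average of all tested compounds plus 3 SD, cut at about 25% in these data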;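 further: 0% = enzyme with DMSO only and 100% = wells lacking PAFAH1B3 protein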
Target sequence (Q15102 whole entry, looked up): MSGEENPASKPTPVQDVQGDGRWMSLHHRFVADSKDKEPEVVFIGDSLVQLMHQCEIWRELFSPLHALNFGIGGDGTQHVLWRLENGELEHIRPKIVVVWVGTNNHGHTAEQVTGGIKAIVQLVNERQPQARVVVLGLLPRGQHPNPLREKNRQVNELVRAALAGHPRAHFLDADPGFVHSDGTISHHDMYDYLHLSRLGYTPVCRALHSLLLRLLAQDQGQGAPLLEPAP
EBNA-1 inh: blocks EBNA-1 binding to DNA; EBNA-1 DNA binding, fluorescence polarization; inhibition, % at 14.8 µM; hit rate 0.34% among 300,000; AID 1950; in the data active means inhibition above about 28%
ZTA counter: ZTA (EBV) inhibition in EBNA-1 counter-screen | inhibition, % at 11 µM | ZTA-DNA binding, fluorescence polarization | AID 2234 | hit rate 0.15% among 320,000; in the data active means inhibition above about 33%
Numbers without * were called inactive. An excerpt weighted towards active compounds, which were near 2.9% of everything screened.

Results for CCC(C)c1ccccc1NC(=O)COC(=O)c1ccc(N2CCCC2)c([N+](=O)[O-])c1 (stereo unspecified) ?
PAFAH2 inh: 79*; rCAG binder: 1; PAFAH1B2 inh: -2; PAFAH1B3 FP inh: 4; EBNA-1 inh: -1; ZTA counter: -6

How did CCOC(=O)c1ccc(N=Nc2c(C)[nH]n(-c3ccccc3)c2=O)cc1 do in these assays?
PAFAH2 inh: 1; rCAG binder: -1; PAFAH1B2 inh: 1; PAFAH1B3 FP inh: 11; EBNA-1 inh: -4; ZTA counter: -12

What do the screens show for `Cc1ccccc1-c1nc2ccccc2c(=O)o1`?
rCAG binder: 4

How did CCOc1ccc(Br)cc1S(=O)(=O)Nc1ccc(C(=O)Nc2ccccc2OC)cc1 do in these assays?
PAFAH2 inh: -4; rCAG binder: 15; PAFAH1B2 inh: -1; PAFAH1B3 FP inh: -6; EBNA-1 inh: -9; ZTA counter: 0

Results for O=C(Nc1ccc(Cl)cc1)Nc1ccccc1C(=O)O ?
PAFAH2 inh: 0; rCAG binder: 14; PAFAH1B2 inh: 10; PAFAH1B3 FP inh: 10; EBNA-1 inh: -2; ZTA counter: 0

Results for COc1ccc(S(=O)(=O)Oc2cccc(/C=N/N=C3/NC(=O)C(CC(=O)O)S3)c2)cc1 (stereo unspecified) ?
PAFAH2 inh: 5; rCAG binder: 27; PAFAH1B2 inh: 28*; PAFAH1B3 FP inh: 10; EBNA-1 inh: 4; ZTA counter: -2

How did Cc1ccc(CNC(=O)c2ccc3nc4[nH]c5ccccc5c4nc3c2)cc1 do in these assays?
rCAG binder: 9

How did COCCNC(=S)Nc1ccc(S(=O)(=O)Nc2cnc3ccccc3n2)cc1 do in these assays?
PAFAH2 inh: 6; rCAG binder: 9; PAFAH1B2 inh: 0; PAFAH1B3 FP inh: 13; EBNA-1 inh: -6; ZTA counter: 7

How did COc1cc(NC(=O)Cc2ccccc2)c(C(=O)O)cc1OC do in these assays?
PAFAH2 inh: 3; rCAG binder: -1; PAFAH1B2 inh: 9; PAFAH1B3 FP inh: 0; EBNA-1 inh: -2; ZTA counter: 2

What do the screens show for `N#CC1=C(N)C2=C(N3CCCCC3)CCCC2C1(C#N)C#N` (stereo unspecified)?
PAFAH2 inh: 40*; PAFAH1B2 inh: 26*; PAFAH1B3 FP inh: 46*; EBNA-1 inh: 11; ZTA counter: -5

Results for CCOC(=O)CC[C@@H]1CC[C@]2(CCCN(C(=O)C(C)(C)C)C2)O1 ?
rCAG binder: -1

What do the screens show for `C[C@H](CO)N1C[C@H](C)[C@@H](CN(C)S(=O)(=O)c2ccccc2)Oc2c(NC(=O)Nc3ccc(C(F)(F)F)cc3)cccc2C1=O`?
PAFAH2 inh: -29; rCAG binder: 7; PAFAH1B2 inh: 26*; PAFAH1B3 FP inh: -11

Results for COC(=O)[C@H](CC(C)C)N(CCCc1cn(Cc2ccccc2)nn1)S(=O)(=O)c1ccc(F)cc1Br ?
rCAG binder: 1

Results for CCC(CC)COC(=O)C1=C(C)NC(=O)NC1c1ccc(N(C)C)cc1 (stereo unspecified) ?
PAFAH2 inh: 4; rCAG binder: -3; PAFAH1B2 inh: 28*; PAFAH1B3 FP inh: 4; EBNA-1 inh: 3; ZTA counter: -8

How did Cc1c(OC(C)C(=O)NC(Cc2c[nH]c3ccc(O)cc23)C(=O)O)ccc2c1oc(=O)c1ccccc12 (stereo unspecified) do in these assays?
PAFAH2 inh: 8; rCAG binder: 58*; PAFAH1B2 inh: 13; PAFAH1B3 FP inh: 7; EBNA-1 inh: 2; ZTA counter: 12

Results for CC(=O)C[C@@H](O)CC(=O)[C@@H]1OC(=O)CCCCCCCCc2ccccc21 ?
PAFAH2 inh: -3; rCAG binder: 2; PAFAH1B2 inh: 28*; PAFAH1B3 FP inh: -11

How did COc1ccccc1NC(=S)N(CCCN1CCOCC1)Cc1ccccn1 do in these assays?
PAFAH2 inh: -8; rCAG binder: -4; PAFAH1B2 inh: 1; PAFAH1B3 FP inh: 5; EBNA-1 inh: -4; ZTA counter: -6

Results for CN1/C(=C\C(=O)COC(=O)c2ccc(O)cc2)C(C)(C)c2ccccc21 ?
PAFAH2 inh: 52*; rCAG binder: -5; PAFAH1B2 inh: -4; PAFAH1B3 FP inh: -12; EBNA-1 inh: -8; ZTA counter: 2

What do the screens show for `O=C(NCCc1c[nH]c2ccccc12)OCc1cn(Cc2ccc(C(F)(F)F)cc2)nn1`?
rCAG binder: 1

What do the screens show for `COc1ccc(S(=O)(=O)Nc2ccc3c(c2)C(=O)N([C@H](C)CO)C[C@H](C)[C@@H](CN(C)S(=O)(=O)c2ccccc2)O3)cc1`?
PAFAH2 inh: -3; rCAG binder: 1; PAFAH1B2 inh: 40*; PAFAH1B3 FP inh: 10
